# Measured values as given in ChEMBL document CHEMBL5724796, “Tm Shift (DSF) assay results for EUbOPEN Chemogenomics Library” (2024).
# Residues, ends and D or L forms follow the SMILES beside them. *: point of attachment. Cbz = O=C(OCc1ccccc1)*; CH2F = FC*
# What was measured:
# Settings in all cases: Compound concentration 20.0 uM
# [1] = biological target: Tyrosine-protein kinase ABL1 (Homo sapiens) (UniProt P00519)
# [2] = biological target: Bromodomain-containing protein 4 (Homo sapiens) (UniProt O60885)
# [3] = biological target: Cyclin-dependent kinase 2 (Homo sapiens) (UniProt P24941)
# [4] = biological target: Casein kinase I isoform delta (Homo sapiens) (UniProt P48730)
# [5] = biological target: Glycogen synthase kinase-3 beta (Homo sapiens) (UniProt P49841)
# [6] = biological target: Mitogen-activated protein kinase 1 (Homo sapiens) (UniProt P28482)
# [7] = biological target: T1, Aurora kinase A (Homo sapiens) (UniProt O14965)
# T1 sequence (whole entry): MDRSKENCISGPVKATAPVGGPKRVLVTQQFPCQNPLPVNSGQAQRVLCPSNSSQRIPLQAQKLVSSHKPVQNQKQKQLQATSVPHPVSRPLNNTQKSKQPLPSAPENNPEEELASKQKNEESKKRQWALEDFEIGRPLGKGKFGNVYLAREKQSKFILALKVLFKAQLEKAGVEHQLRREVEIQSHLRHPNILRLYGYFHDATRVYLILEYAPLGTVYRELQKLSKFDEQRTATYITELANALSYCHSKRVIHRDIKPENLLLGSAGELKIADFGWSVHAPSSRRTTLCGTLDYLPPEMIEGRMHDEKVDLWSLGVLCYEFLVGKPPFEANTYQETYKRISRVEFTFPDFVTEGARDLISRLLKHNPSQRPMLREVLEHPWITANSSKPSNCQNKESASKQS
# [8] = biological target: T2, Transcription intermediary factor 1-alpha (Homo sapiens) (UniProt O15164)
# T2 sequence (whole entry): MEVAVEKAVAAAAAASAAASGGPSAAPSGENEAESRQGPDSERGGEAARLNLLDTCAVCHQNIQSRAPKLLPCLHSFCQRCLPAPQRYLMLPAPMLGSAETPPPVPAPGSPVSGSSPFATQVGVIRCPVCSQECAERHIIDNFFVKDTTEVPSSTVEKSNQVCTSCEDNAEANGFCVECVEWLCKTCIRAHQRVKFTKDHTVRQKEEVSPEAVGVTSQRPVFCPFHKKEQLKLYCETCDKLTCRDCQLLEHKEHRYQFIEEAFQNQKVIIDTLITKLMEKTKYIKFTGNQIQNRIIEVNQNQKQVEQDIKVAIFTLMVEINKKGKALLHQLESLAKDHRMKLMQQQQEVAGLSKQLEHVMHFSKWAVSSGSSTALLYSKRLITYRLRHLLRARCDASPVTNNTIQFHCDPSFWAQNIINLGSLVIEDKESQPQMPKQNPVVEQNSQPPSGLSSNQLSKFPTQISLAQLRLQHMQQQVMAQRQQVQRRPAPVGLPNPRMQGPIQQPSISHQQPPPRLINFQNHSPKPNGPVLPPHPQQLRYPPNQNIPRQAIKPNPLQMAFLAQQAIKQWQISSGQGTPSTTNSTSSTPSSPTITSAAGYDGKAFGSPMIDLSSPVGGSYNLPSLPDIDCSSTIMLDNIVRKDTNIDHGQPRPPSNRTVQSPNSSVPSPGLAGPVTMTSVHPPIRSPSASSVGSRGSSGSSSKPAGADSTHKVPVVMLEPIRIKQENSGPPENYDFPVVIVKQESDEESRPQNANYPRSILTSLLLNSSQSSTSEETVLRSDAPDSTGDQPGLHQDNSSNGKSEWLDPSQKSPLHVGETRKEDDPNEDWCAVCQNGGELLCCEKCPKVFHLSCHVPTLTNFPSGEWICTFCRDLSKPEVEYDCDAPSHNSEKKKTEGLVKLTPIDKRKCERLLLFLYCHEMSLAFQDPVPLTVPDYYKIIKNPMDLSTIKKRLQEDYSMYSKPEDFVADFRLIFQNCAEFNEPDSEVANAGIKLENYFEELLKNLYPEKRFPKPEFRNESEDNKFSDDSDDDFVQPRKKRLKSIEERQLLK
# Sequence of Casein kinase I isoform delta (Homo sapiens) (P48730 whole entry, looked up, canonical isoform): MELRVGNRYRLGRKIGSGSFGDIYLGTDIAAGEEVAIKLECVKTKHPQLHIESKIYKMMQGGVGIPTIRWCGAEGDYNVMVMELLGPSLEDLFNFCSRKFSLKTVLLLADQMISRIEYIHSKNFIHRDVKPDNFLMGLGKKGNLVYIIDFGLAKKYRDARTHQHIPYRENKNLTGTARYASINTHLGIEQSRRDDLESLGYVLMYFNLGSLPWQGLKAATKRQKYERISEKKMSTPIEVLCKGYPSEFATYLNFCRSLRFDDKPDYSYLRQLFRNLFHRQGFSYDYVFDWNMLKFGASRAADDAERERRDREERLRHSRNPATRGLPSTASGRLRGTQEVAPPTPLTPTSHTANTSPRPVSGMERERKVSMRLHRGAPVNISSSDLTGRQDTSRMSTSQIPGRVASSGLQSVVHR
# Sequence of Mitogen-activated protein kinase 1 (Homo sapiens) (P28482 whole entry): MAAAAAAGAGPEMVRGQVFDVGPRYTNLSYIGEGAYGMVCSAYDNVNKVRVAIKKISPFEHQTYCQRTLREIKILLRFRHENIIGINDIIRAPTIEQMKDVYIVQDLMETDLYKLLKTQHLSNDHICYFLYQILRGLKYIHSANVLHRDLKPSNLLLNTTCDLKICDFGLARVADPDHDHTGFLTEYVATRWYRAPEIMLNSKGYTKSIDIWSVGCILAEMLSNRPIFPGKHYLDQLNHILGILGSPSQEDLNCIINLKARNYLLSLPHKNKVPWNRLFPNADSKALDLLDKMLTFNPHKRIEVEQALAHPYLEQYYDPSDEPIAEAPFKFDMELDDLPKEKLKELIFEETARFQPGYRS
# Sequence of Tyrosine-protein kinase ABL1 (Homo sapiens) (P00519 whole entry): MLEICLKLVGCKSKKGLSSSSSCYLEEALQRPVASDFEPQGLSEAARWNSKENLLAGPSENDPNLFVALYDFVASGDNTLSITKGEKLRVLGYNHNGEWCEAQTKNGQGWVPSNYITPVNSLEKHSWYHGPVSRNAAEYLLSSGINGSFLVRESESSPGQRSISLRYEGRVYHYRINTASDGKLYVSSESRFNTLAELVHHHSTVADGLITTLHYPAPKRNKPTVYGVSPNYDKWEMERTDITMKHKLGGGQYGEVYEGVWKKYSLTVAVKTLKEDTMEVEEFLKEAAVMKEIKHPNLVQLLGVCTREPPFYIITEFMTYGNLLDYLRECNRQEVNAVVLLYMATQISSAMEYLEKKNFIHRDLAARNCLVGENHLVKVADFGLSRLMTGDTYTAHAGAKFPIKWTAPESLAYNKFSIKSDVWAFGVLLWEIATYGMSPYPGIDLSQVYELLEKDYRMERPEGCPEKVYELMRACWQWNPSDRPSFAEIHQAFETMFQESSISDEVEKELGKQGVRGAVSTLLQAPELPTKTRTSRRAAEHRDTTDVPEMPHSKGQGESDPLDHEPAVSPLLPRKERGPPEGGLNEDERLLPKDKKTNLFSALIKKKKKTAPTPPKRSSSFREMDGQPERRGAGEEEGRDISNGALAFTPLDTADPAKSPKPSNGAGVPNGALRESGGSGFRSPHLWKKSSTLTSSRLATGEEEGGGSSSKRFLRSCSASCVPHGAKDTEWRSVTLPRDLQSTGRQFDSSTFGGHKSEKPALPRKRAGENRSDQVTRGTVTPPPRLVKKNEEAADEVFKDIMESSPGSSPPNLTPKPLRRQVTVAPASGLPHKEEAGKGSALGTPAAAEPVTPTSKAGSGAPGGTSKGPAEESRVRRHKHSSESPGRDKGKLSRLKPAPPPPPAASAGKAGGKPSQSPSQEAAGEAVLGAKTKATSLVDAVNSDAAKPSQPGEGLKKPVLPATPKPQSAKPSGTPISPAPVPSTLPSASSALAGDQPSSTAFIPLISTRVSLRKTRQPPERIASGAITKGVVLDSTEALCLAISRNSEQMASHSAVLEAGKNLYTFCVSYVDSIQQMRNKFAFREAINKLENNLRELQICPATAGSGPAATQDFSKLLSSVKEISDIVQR
# Sequence of Glycogen synthase kinase-3 beta (Homo sapiens) (P49841 whole entry, looked up): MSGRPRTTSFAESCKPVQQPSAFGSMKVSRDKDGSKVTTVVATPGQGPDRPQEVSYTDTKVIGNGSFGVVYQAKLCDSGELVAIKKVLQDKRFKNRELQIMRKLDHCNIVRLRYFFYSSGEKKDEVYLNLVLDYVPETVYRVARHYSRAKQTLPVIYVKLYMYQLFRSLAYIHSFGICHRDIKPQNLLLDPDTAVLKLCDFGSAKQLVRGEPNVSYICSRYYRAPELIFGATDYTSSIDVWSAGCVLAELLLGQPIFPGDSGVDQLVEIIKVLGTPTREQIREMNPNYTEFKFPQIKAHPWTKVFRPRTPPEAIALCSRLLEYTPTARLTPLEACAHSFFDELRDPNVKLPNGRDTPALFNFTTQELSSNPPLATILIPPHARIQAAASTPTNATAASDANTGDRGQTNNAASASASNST
smiles,measurement,setting,value
CC(C)c1c(-c2ccccc2)[nH]c2c(C#N)cnn2c1=O,ΔTm,[1],0.72 °C
same,ΔTm,[2],-2.81 °C
same,ΔTm,[3],0.4 °C
same,ΔTm,[4],-0.22 °C
same,ΔTm,[5],-0.15 °C
same,ΔTm,[6],0.17 °C
same,ΔTm,[7],-1.64 °C
same,ΔTm,[8],-0.06 °C
CCN(CC)S(=O)(=O)c1cc(Nc2nccc(-c3ccnc(-c4ccc(NC(=O)NC)cc4)c3)n2)ccc1Cl,ΔTm,[1],15.6 °C
same,ΔTm,[2],0 °C
same,ΔTm,[3],0 °C
same,ΔTm,[4],0.81 °C
same,ΔTm,[5],24.1 °C
same,ΔTm,[6],0 °C
same,ΔTm,[7],0 °C
same,ΔTm,[8],0 °C
CC(=O)O[C@]1(C(C)=O)CC[C@H]2[C@@H]3C=C(Cl)C4=CC(=O)[C@@H]5C[C@@H]5[C@]4(C)[C@H]3CC[C@@]21C,ΔTm,[1],0.36 °C
same,ΔTm,[2],-1.71 °C
same,ΔTm,[3],0.15 °C
same,ΔTm,[4],0.16 °C
same,ΔTm,[5],-0.72 °C
same,ΔTm,[6],-0.22 °C
same,ΔTm,[7],-1.49 °C
same,ΔTm,[8],-1.08 °C
C[C@H](CN[C@@H](C(=O)Nc1ccc(-c2cnn(C)c2)cn1)c1ccccc1)c1ccc(C#N)cc1,ΔTm,[1],-0.21 °C
same,ΔTm,[2],-5.89 °C
same,ΔTm,[3],-3.07 °C
same,ΔTm,[4],1.03 °C
same,ΔTm,[5],-2.94 °C
same,ΔTm,[6],-4.97 °C
same,ΔTm,[7],-1.84 °C
same,ΔTm,[8],-1.37 °C
Cc1nc(F)ccc1-c1cc(Cn2ccn(C)c2=N)cc(C(=O)NCc2ccc(Cl)c(Cl)c2)c1,ΔTm,[1],0.39 °C
same,ΔTm,[2],-2.09 °C
same,ΔTm,[3],-0.77 °C
same,ΔTm,[4],0.13 °C
same,ΔTm,[5],-0.9 °C
same,ΔTm,[6],-0.24 °C
same,ΔTm,[7],-0.34 °C
same,ΔTm,[8],-1.96 °C
COc1ccc(-n2c(SCCCN3C(=O)c4cccc5cccc(c45)C3=O)nnc2-c2ccncc2)cc1,ΔTm,[1],0.68 °C
same,ΔTm,[2],-3.3 °C
same,ΔTm,[3],-0.02 °C
same,ΔTm,[4],0.26 °C
same,ΔTm,[5],-0.45 °C
same,ΔTm,[6],0.07 °C
same,ΔTm,[7],-1.38 °C
same,ΔTm,[8],0.1 °C
O=C(NC(Cc1ccccc1)C(=O)NC(Cc1ccccc1)C(=O)CF)OCc1ccccc1 (stereo not drawn) (Cbz-Phe-Phe-CH2F; configuration not given here),ΔTm,[1],0.45 °C
same,ΔTm,[2],-0.83 °C
same,ΔTm,[3],0.11 °C
same,ΔTm,[4],-0.3 °C
same,ΔTm,[5],0.04 °C
same,ΔTm,[6],0.22 °C
same,ΔTm,[7],-2.32 °C
same,ΔTm,[8],1.22 °C
C[C@H](NC(=O)c1cn(C2(C#N)CC2)cn1)C(=O)Nc1nc(-c2cccc(-c3ccn(C)n3)c2)cs1,ΔTm,[1],0.58 °C
same,ΔTm,[2],-1.99 °C
same,ΔTm,[3],0.19 °C
same,ΔTm,[4],0.61 °C
same,ΔTm,[5],-0.01 °C
same,ΔTm,[6],-0.23 °C
same,ΔTm,[7],1.33 °C
same,ΔTm,[8],-0.79 °C
O=C1c2ccccc2C(=O)c2oc(-c3ccc(F)cc3)nc21,ΔTm,[1],0.01 °C
same,ΔTm,[2],-1.84 °C
same,ΔTm,[3],-0.07 °C
same,ΔTm,[4],-0.12 °C
same,ΔTm,[5],-0.33 °C
same,ΔTm,[6],0.17 °C
same,ΔTm,[7],-2.4 °C
same,ΔTm,[8],-0.61 °C
Cc1cccc(N/N=C(\C(=O)c2cccs2)C(=O)C(F)(F)F)c1,ΔTm,[1],0.48 °C
same,ΔTm,[2],-1.9 °C
same,ΔTm,[3],0.44 °C
same,ΔTm,[4],-0.01 °C
same,ΔTm,[5],-0.93 °C
same,ΔTm,[6],0.19 °C
same,ΔTm,[7],-1.9 °C
same,ΔTm,[8],-1.89 °C
CCCOc1cc(OCCCCN(C)C)cc(Oc2cc3c(cc2NS(=O)(=O)c2ccc(OC)c(OC)c2)n(C)c(=O)n3C)c1,ΔTm,[1],0.57 °C
same,ΔTm,[2],0.5 °C
same,ΔTm,[3],0.09 °C
same,ΔTm,[4],0.22 °C
same,ΔTm,[5],0.59 °C
same,ΔTm,[6],0 °C
same,ΔTm,[7],-0.88 °C
CC(=O)Nc1ccc(-c2cc(-c3ccccc3)nc3cc(C(=O)NCCCn4ccnc4)nn23)cc1,ΔTm,[1],0.52 °C
same,ΔTm,[2],1.46 °C
same,ΔTm,[3],-0.15 °C
same,ΔTm,[4],1.15 °C
same,ΔTm,[5],-0.59 °C
same,ΔTm,[6],0.9 °C
same,ΔTm,[7],-0.25 °C
same,ΔTm,[8],-2.15 °C
N[C@@H](CC(=O)N1CCN(C(c2ccc(F)cc2)c2ccc(F)cc2)CC1)C(=O)N1Cc2ccccc2C1,ΔTm,[1],-0.03 °C
same,ΔTm,[2],0.11 °C
same,ΔTm,[3],-3.61 °C
same,ΔTm,[4],-0.26 °C
same,ΔTm,[5],0 °C
same,ΔTm,[6],0 °C
same,ΔTm,[7],0 °C
same,ΔTm,[8],-6.21 °C
Cc1ncccc1-c1cnc(NCc2c(F)ccc3c2CCO3)n2cnnc12,ΔTm,[1],0.04 °C
same,ΔTm,[2],-1.73 °C
same,ΔTm,[3],0.42 °C
same,ΔTm,[4],0.15 °C
same,ΔTm,[5],-0.06 °C
same,ΔTm,[6],0.37 °C
same,ΔTm,[7],-0.39 °C
same,ΔTm,[8],-1.52 °C
O=C(O)/C(S)=C/c1c[nH]c2ccc(F)cc12,ΔTm,[1],-1 °C
same,ΔTm,[2],-4.6 °C
same,ΔTm,[3],-0.97 °C
same,ΔTm,[4],0.7 °C
same,ΔTm,[5],-0.98 °C
same,ΔTm,[6],0.11 °C
same,ΔTm,[7],0.25 °C
same,ΔTm,[8],-2.02 °C
CC(=O)N[C@@H](CC(=O)O)C(=O)N[C@@H](CC(N)=O)C(=O)N[C@@H](CC(C)C)C(=O)N[C@H](C=O)CC(=O)O,ΔTm,[1],0.21 °C
same,ΔTm,[2],-3.48 °C
same,ΔTm,[3],0.27 °C
same,ΔTm,[4],-0.23 °C
same,ΔTm,[5],-0.99 °C
same,ΔTm,[6],0.1 °C
same,ΔTm,[7],-0.95 °C
same,ΔTm,[8],0.8 °C
CC/C(=C(/c1ccc(/C=C/C(=O)O)cc1)c1ccc2[nH]ncc2c1)c1ccc(F)cc1Cl,ΔTm,[1],-5.16 °C
same,ΔTm,[2],-0.16 °C
same,ΔTm,[3],-3.66 °C
same,ΔTm,[4],-4.37 °C
same,ΔTm,[5],3.37 °C
same,ΔTm,[6],0 °C
same,ΔTm,[7],1.69 °C
same,ΔTm,[8],0 °C
O=C1/C(=N/Nc2ccc(S(=O)(=O)O)cc2)C(c2ccc([N+](=O)[O-])cc2)=NN1c1ccccc1,ΔTm,[1],1.16 °C
same,ΔTm,[2],-0.38 °C
same,ΔTm,[3],-0.28 °C
same,ΔTm,[4],0.56 °C
same,ΔTm,[5],-2.61 °C
same,ΔTm,[6],0 °C
same,ΔTm,[7],-0.73 °C
same,ΔTm,[8],-0.32 °C
CN1CCc2c(n(Cc3ccc(C(=O)NO)cc3)c3ccccc23)C1,ΔTm,[1],0.24 °C
same,ΔTm,[2],-1.44 °C
same,ΔTm,[3],0.56 °C
same,ΔTm,[4],-0.06 °C
same,ΔTm,[5],-0.89 °C
same,ΔTm,[6],0.14 °C
same,ΔTm,[7],-0.37 °C
same,ΔTm,[8],-1.21 °C
O=C(NCCCn1ccnc1)c1cc2nc(-c3ccccc3)cc(-c3ccccc3)n2n1,ΔTm,[1],0.26 °C
same,ΔTm,[2],-2.23 °C
same,ΔTm,[3],-0.13 °C
same,ΔTm,[4],0.15 °C
same,ΔTm,[5],-0.59 °C
same,ΔTm,[6],-2.4 °C
same,ΔTm,[7],-0.86 °C
same,ΔTm,[8],-0.04 °C
